# Source: PubChem BioAssay (NCI)
# About 83,000 compounds went through this panel and 20% of them were active in at least one assay; those are over-represented in the sample as a whole.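 Note: values are percent growth. 100 is the growth of untreated cells, values between 100 and 0 indicate rising inhibition; between -100 and 0 indicates cell death.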 A number with no mark means an inactive call. Activity calls are given as the source filed them. The calls were made as follows: active = growth percent below 10; inactive = the rest.
# How the values were obtained:
# Assay in all cases: NCI-60 one-dose screen, 48 h (100 = growth as untreated, 0 = no growth, -100 = all killed)
# Settings in all cases: 10 µM unless noted
# NCI-H23 lung = system: NCI-H23 lung
# NCI-H226 lung = system: NCI-H226 lung
# NCI-H322M lung = system: NCI-H322M lung
# HOP-62 NSCLC = system: HOP-62 NSCLC
# NCI-H460 lung = system: NCI-H460 lung
# HOP-92 NSCLC = system: HOP-92 NSCLC
# NCI-H522 lung = system: NCI-H522 lung
# A549/ATCC NSCLC = system: A549/ATCC NSCLC
# 786-0 renal = system: 786-0 renal
# COLO 205 colon = system: COLO 205 colon
SMILES,growth (NCI-H23 lung),growth (NCI-H226 lung),growth (NCI-H322M lung),growth (HOP-62 NSCLC),growth (NCI-H460 lung),growth (HOP-92 NSCLC),growth (NCI-H522 lung),growth (A549/ATCC NSCLC),growth (786-0 renal),growth (COLO 205 colon)
O=C(/C=C/C12c3ccccc3C(c3ccccc31)C1C(=O)NC(=O)C12)c1ccc(F)cc1 (stereo not given),9.23% (active),36.9%,-4.89% (active),-45.3% (active),2.15% (active),-30.9% (active),2.09% (active),10.6%,-9.86% (active),-45.4% (active)
COc1cc(/C=C/c2cc(/C=C/c3ccc(O)c(OC)c3)n(C(=O)Nc3ccc(F)cc3)n2)ccc1O,10.7%,15.9%,27.3%,30.2%,8.35% (active),-3.45% (active),-6.04% (active),12%,-6.9% (active),8.73% (active)
O=C1/C(=C/c2ccc(C(F)(F)F)cc2)COc2ccc(O)cc21,98%,107%,95.2%,96.2%,98.4%,82.4%,-13.6% (active),87.1%,80%,90.7%
O=C(N/N=C/c1ccc(Cl)cc1Cl)c1ccc2nc(-c3ccc(Cl)cc3)[nH]c2c1,-0.367% (active),99.3%,27.7%,8.05% (active),-33.6% (active),28.1%,63.2%,-26.7% (active),-42.1% (active),-23.9% (active)
COc1ccc2c(O)c(/C=C3\N=Nc4ccccc43)oc2c1C[C@H]1CCNC[C@H]1F,46.8%,60.6%,73.4%,53.6%,29.8%,38.6%,46.7%,34.4%,57.8%,0.564% (active)
CCOC(=O)c1cn2ncnc(Oc3ccc(NC(=O)NC4CC4)c(F)c3)c2c1C,90.4%,78.6%,105%,95.2%,99.1%,132%,90.2%,102%,106%,113%
COc1ccc(C(C)=O)cc1S(N)(=O)=O,98.2%,101%,97.1%,112%,104%,92%,75.6%,88%,89.4%,115%
CC1(C)C2CC=C(/C=N/NC(=O)C3CCC(=O)N3)C1C2 (stereo not given),97.7%,106%,107%,110%,102%,99.5%,99.9%,104%,101%,114%
Cc1ccc(Nc2nc(-c3ccc(F)cc3)c(C#N)c(=O)n2C)cc1,66.7%,64%,74.8%,50.9%,84.5%,0.0271% (active),49.7%,61.7%,67.5%,66.8%
CN1CCN(C(=O)c2cc(-c3ccc4ncnc(N5CCc6cc(F)c(Cl)cc65)c4c3)cnc2N)CC1,8.25% (active),14.5%,-8.41% (active),12%,8.83% (active),-27.2% (active),2.49% (active),3.84% (active),2.28% (active),3.92% (active)
CCNc1nc(-c2ccc(F)cc2)c(C#N)c(=O)n1C,73.8%,55%,57.2%,51.8%,74.7%,-1.14% (active),52.1%,58.9%,64.3%,62.8%
O=C(Nc1ccc(F)cc1)Nc1ccccc1CNc1nc(Nc2ccc(OCCN3CCCC3)cc2)ncc1Cl,60.8%,99.1%,89.1%,51.3%,9.85% (active),52.2%,37%,38.2%,-16.3% (active),0.109% (active)
CN1C(=O)N(C)C2C1NC(=S)N2/N=C/C=C/c1ccccc1[N+](=O)[O-] (stereo not given),38.2%,28.4%,49.3%,26.2%,12.6%,33.9%,9.84% (active),31.3%,26.6%,14.3%
CCOC(=O)C1=C(c2ccccc2)N=c2s/c(=C/c3ccc(Br)cc3)c(=O)n2C1c1ccc(O)cc1 (stereo not given),95.4%,86.6%,91.9%,105%,94.1%,71.2%,87.9%,80.2%,77.4%,118%
N=C(N)c1ccc(-c2ccc(-c3ccc(F)cc3)s2)s1,-62.6% (active),90.4%,-29.7% (active),57%,-64.9% (active),28.5%,-72% (active),-65.8% (active),-57.5% (active),-80.6% (active)
Cc1[nH]c(C(=O)Nc2ccc(C(N)=O)cc2NC(C)C)c(Cl)c1Cl,85.8%,91.6%,98.7%,104%,93.1%,72.7%,79.3%,85.5%,91.1%,122%
C=CCn1c(SCC(=O)Nc2ccc(C(=O)/C=C/c3ccc(OC)cc3)cc2)nnc1-c1ccccc1,94.2%,90.3%,89%,91.6%,103%,86%,80.7%,83%,73.3%,101%
CCOC(=O)Cn1c(=O)c2c3ccccc3n(C)c2n2nnc(-c3ccccc3)c12,84.8%,76.9%,120%,106%,101%,41.1%,86.1%,159%,98%,116%
CN(C)c1ccc(C(=NO)c2ccc(N(C)C)cc2)cc1,47.3%,78.5%,81.3%,46.2%,7.18% (active),37.8%,-25.8% (active),31.4%,57.3%,42.8%
Cc1c2cnccc2c(C)c2c1c1cc(C3OCCCO3)ccc1n2C,-31.9% (active),-4.43% (active),-2.25% (active),-13% (active),0.184% (active),-10.5% (active),-41.6% (active),2.33% (active),11.8%,-17.6% (active)
C#Cc1cccc(Oc2ccc(NC(=O)CCl)cc2)c1,20.7% [8.25 µM],55.9% [8.25 µM],100% [8.25 µM],83.5% [8.25 µM],19% [8.25 µM],81.2% [8.25 µM],-32.6% [8.25 µM] (active),68.3% [8.25 µM],74.8% [8.25 µM],61.6% [8.25 µM]
CN1CCN(Cc2cc(NC(=O)c3cccc(C#Cc4cccc5[nH]nc(N)c45)c3)cc(C(F)(F)F)c2)CC1,41.3%,24.6%,35.9%,42.4%,-20.9% (active),-28.4% (active),20.9%,27.9%,24.9%,-35.3% (active)
Cc1cc(C)cc(Nc2ccc([N+](=O)[O-])c(NCCN3CCOCC3)n2)c1,30.3%,22.6%,44.1%,35.3%,8.31% (active),67.7%,13.3%,23.7%,8.13% (active),-45.9% (active)
CCCn1c(=S)sc2c1nc(C)n1c(Nc3ccccc3)nnc21,26.6%,66.9%,83.9%,75.5%,45.3%,48.9%,12.4%,66.1%,54.8%,128%
O=C(Nc1ccccc1O)c1ccccc1Nc1ccnc(C(F)(F)F)c1,94.5%,70.4%,114%,99.5%,97.3%,88%,83.9%,114%,104%,148%
